Screening results from PubChem BioAssay.
KB-3-1 cytotox: qHTS assay for MDR1-selective chemotherapeutics: Primary screen using the parental adenocarcinoma cell KB-3-1 | KB-3-1 viability, CellTiter-Glo ATP luminescence, 72 h | Potency, µM (doses to about 46.1 µM), most hits filed as cytotoxic | actives 1.4% (n = 400,000); also: potency is read from the fitted curve at half-maximal effect; % is scaled to controls: 0 for no effect and ±100 for the full control effect; nearly all actives have a fitted effect of over 60% in size
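Using CellTiter-Glo luminescence, growth of non-resistant KB-3-1 adenocarcinoma cells is assessed 72 h after pin-tool compound addition at 37 °C. Normalized responses across the concentration series yield fitted curves.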
SW480 rerep: A quantitative high throughput screen for small molecules that induce DNA re-replication in SW480 colon adenocarcinoma cells; SW480 DNA re-replication, Hoechst DNA content imaging, 48 h; Potency, µM (titrated, usually from 46.1 µM), without a hit: at the highest dose re-replication activation, most hits filed as activators; actives 1.8% (n = 340,000); also: potency is read from the fitted curve at half-maximal effect; % of control where 0% means no effect; nearly all actives have a fitted effect of over 55% in size
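Image-based DNA-content assay: after two days of treatment, nuclei were labelled with the DNA dye Hoechst and imaged, and hits were compounds raising the count of nuclei showing high fluorescence intensity.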
KCNH2 3.1 block: qHTS for Inhibitors of KCHN2 3.1: Mutant qHTS. Potassium voltage-gated channel subfamily H member 2, brain isoform KCNH2 3.1 (human). U2OS KCNH2 3.1, thallium flux FluxOr; hits give low values. activity change, % (tested at about 1.8 µM). actives 0.95% (n = 340,000);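 active = maximum activity change below -70%; inconclusive = maximum activity change from -70% to -50%; inactive = maximum activity change above -50%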;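 also: thallium influx rate constant from kinetic fluorescence after stimulation buffer; % is scaled to controls: 0 for no effect and ±100 for the full control effect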
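Steps: virus added to U2OS suspension (4 h, RT, dark); medium with 10% FBS added, cells plated, 37 C overnight; FluxOr/Red40 loading buffer 45 min RT; stimulation buffer, 2 min kinetic read; rate constant normalized.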
MCF10A rereplic: A quantitative high throughput screen for small molecules that induce DNA re-replication in MCF 10a normal breast cells; MCF 10A DNA re-replication, Hoechst nuclear intensity, 48 h; Potency, µM (titrated, usually from 46.1 µM), inactives show top-dose activity, positive = re-replication, hits mostly activators; actives 2.9% (n = 350,000); AID 624296, 2012; also: potency is read from the fitted curve at half-maximal effect; % of control where 0% means no effect; nearly all actives have a fitted effect of over 50% in size
KCNH2 WT inh: qHTS for Inhibitors of KCHN2 3.1: Wildtype qHTS. activity change, % at 1.84 µM. U2OS, BacMam KCNH2, thallium flux FluxOr; hits give low values. actives 0.37% (n = 340,000);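 active = maximum activity change below -70%; inconclusive = maximum activity change between -70% and -50%; inactive = maximum activity change above -50%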; also: % is scaled to controls: 0 for no effect and ±100 for the full control effect
Target sequence (Q12809 whole entry, looked up): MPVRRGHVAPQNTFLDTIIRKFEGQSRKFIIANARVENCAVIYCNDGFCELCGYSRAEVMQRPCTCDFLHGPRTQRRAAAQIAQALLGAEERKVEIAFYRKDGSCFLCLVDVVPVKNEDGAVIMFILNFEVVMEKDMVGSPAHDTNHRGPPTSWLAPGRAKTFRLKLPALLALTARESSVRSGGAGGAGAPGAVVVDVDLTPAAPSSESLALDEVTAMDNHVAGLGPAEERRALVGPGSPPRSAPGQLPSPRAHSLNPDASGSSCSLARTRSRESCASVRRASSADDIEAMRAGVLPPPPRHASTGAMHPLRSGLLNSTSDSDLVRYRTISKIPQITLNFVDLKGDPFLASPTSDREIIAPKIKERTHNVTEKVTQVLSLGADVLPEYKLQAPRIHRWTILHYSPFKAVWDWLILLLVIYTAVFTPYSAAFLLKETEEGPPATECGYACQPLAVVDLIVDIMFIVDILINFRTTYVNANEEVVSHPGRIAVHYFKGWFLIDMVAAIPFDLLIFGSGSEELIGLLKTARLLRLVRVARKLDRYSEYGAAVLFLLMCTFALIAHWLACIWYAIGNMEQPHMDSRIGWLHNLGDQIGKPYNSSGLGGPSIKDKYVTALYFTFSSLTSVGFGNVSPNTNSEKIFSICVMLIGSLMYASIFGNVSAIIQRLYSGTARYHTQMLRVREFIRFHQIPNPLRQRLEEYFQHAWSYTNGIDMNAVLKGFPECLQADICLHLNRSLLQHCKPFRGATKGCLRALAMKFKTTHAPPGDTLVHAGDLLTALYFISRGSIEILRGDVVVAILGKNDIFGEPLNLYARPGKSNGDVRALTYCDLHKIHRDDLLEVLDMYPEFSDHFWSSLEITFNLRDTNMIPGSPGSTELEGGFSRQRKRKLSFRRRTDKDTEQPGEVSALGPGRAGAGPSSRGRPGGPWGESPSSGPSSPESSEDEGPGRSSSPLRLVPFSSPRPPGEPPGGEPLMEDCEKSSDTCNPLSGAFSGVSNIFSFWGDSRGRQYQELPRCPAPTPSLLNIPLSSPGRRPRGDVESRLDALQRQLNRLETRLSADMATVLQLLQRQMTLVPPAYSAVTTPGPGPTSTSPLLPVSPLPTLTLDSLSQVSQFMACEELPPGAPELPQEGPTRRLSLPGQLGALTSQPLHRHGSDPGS
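U2OS cells transduced with wild-type KCNH2 virus are loaded with FluxOr dye for 45 min, and thallium flux is measured in kinetic reads before and after stimulation buffer. Rate constants are normalized to DMSO controls.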
KB-V1 cytotox: qHTS assay for MDR1-selective chemotherapeutics: Primary screen using the drug-selected MDR subline cells KB-V1; KB-V1 MDR cells viability, CellTiter-Glo, 72 h; Potency, µM (series often up to 46.1 µM), actives largely listed as cytotoxic; actives 3.4% (n = 400,000); also: potency is read from the fitted curve at half-maximal effect; % is scaled to controls: 0 for no effect and ±100 for the full control effect; nearly all actives have a fitted effect of over 60% in size
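qHTS viability screen in drug-selected KB-V1 MDR cells: 72 h compound treatment at 37 degrees C, ATP luminescence end point.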
* hit, by the source's call; i = inactive; ? = inconclusive; nt = not tested or not shown; [ ] = dose if it differs, or a comment. Hits are enriched below; roughly 7.6% of the tested compounds scored in any of these assays. Unless noted, calls follow the shape of the dose curve; as a rule, active = well fitted curve in the direction sought with a large enough effect; inconclusive = small, poorly fitted or top-dose-only effect, or another doubt; inactive = no such curve, though single readings can be large; an effect the other way counts as inactive or inconclusive.

SMILES	KB-3-1 cytotox	SW480 rerep	KCNH2 3.1 block	MCF10A rereplic	KCNH2 WT inh	KB-V1 cytotox
CS(=O)(=O)c1nc(-c2ccccc2)cc(C(F)(F)F)n1	?	?	-10.5	2.59µM*	-12.2	?
COC(=O)c1sc(S(=O)(=O)N2CC(C)OC(C)C2)c(C(=O)OC)c1C (stereo not drawn)	i	-6.3%	0.6	-2.2%	2.1	i
Cc1nc2ccccc2c2c1CC(C(C)(Cl)Br)O2 (stereo not drawn)	?	-19.0%	-6.5	2.0%	-29.5	4.61µM*
C[C@H](O)[C@@H]1CN2CCc3c([nH]c4ccc(-c5ccc6c(c5)OCO6)cc34)[C@@H]2C[C@@H]1N(C)C(=O)Nc1cc(Cl)cc(Cl)c1	13µM*	nt	-33.1	nt	-16.9	?
CC(/C=N/NC(=O)Cc1cccn1C)=C\c1ccccc1	i	-1.5%	-4.6	3.1%	0.9	16.4µM*
Cc1ccc(/C=C2\SC(=S)N(C3CCS(=O)(=O)C3)C2=O)cc1 (stereo not drawn)	i	0.0052µM*	8.0	11.5%	3.4	i
Cc1cc(C)cc(C(=O)NCC(=O)OC(C)C(=O)N(C)c2ccccc2)c1 (stereo not drawn)	i	6.3%	9.8	-1.3%	-13.4	i
COc1ccc(Br)c(OC)c1C(=O)NC(=O)Nc1nc(C)cc(C)n1	i	-11.1%	7.8	0.1%	5.7	?
Cc1ccc(OCC(=O)N2CCc3ccccc32)cc1	i	-4.7%	nt	17.5%	-14.9	i
CCOc1ccc(-c2nc(N)ncc2Oc2ccc(OC)cc2)c(O)c1	i	-73.9%	4.3	?	3.7	?
C=C(C)COc1ccc(-c2n[nH]c(C)c2-c2ccc(OC)cc2)c(O)c1	?	?	9.0	20.6µM*	3.7	?
Cc1ccc(S(=O)(=O)N2CCCN(S(=O)(=O)c3ccc(C(F)(F)F)cc3)CC2)cc1	i	9.2%	-41.1	7.31µM*	47.7	?
CC1(C)CC2CC(C)(CN2Cc2c(O)ccc3ccccc23)C1 (stereo not drawn)	i	4.0%	-3.6	-1.8%	-9.6	i
CCOC(=O)c1cnc2c(OC)cccc2c1N1CCN(c2ccccn2)CC1	i	-5.6%	-14.4	?	9.8	8.2µM*
COC(=O)[C@@]1(Cc2ccccc2)[C@H]2C(=O)N(C)C(=O)[C@H]2[C@H]2CN(C)C(=NCc3ccccc3)N21	i	-34.5%	4.1	4.5%	-2.8	i
Cc1ccc(NNC(=O)C(O)(c2cccc(C(F)(F)F)c2)c2cccc(C(F)(F)F)c2)cc1	16.4µM*	?	-0.4	11.6µM*	19.5	?
C=CCOc1ccccc1CN1CCC(Cc2ccccc2)CC1	i	17.0%	-86.7*	15.1%	38.9	?
CCOc1ccccc1N(C(=O)CNC(=O)c1ccco1)C(C(=O)NC1CCCC1)c1ccncc1 (stereo not drawn)	i	0.3%	-9.7	7.6%	-18.2	i
CSCC[C@H](NC(=O)C1CCN(S(=O)(=O)c2ccc(C)cc2C)CC1)c1nc2ccccc2[nH]1	i	13.6%	-1.3	3.2%	3.1	23.1µM*
Cc1ccc(CN2CCCn3nc(C(=O)NCc4cc(C)ccc4C)cc3C2=O)cc1	i	nt	nt	nt	nt	i
COc1ccc(C(=O)n2nc(-c3ccco3)nc2SC)cc1OC	i	3.8%	-177.0*	-1.7%	-131.9*	i
CN(C)c1ccc(N2C(=NC(=O)CCC3CCCC3)SC3CS(=O)(=O)CC32)cc1 (stereo not drawn)	?	-58.9%	-1.0	0.2%	-281.2*	i
O=C(CN(Cc1ccccc1Cl)C(=O)c1ccc(CN2CCOCC2)o1)NCc1ccccc1	i	6.6%	-1.2	8.5%	2.2	11.6µM*
Cc1c(N2C(=O)/C(=C\c3cccc4ccccc34)SC2=S)c(=O)n(-c2ccccc2)n1C	?	5.5%	-12.3	18.4%	-10.8	i
COc1ccc(C2C(C(=O)NCc3ccccn3)CCC(=O)N2c2cc(OC)c(OC)c(OC)c2)cc1 (stereo not drawn)	i	-7.6%	7.5	2.3%	-5.9	i
SMILES	KB-3-1 cytotox	SW480 rerep	KCNH2 3.1 block	MCF10A rereplic	KCNH2 WT inh	KB-V1 cytotox
CCc1ccc(NC(=O)COC(=O)/C=C/c2ccco2)cc1	i	-1.9%	-121.0*	0.4%	17.9	i
Cn1c(=O)[nH]c(=O)c2c1nc(Br)n2C/C=N/Nc1ccccc1	16.4µM*	9.6%	3.4	?	-8.1	i
Cc1cccn2c(=O)c3cc(C(=O)NCCN4CCOCC4)c(=N)n(CCN4CCOCC4)c3nc12	i	25.9µM*	7.3	11.6µM*	1.8	?
COc1cccc(NC(=O)COC(=O)c2ccccc2C(=O)N(C)c2ccccc2)c1	i	-1.9%	12.0	5.6%	-11.0	23.1µM*
COc1cccc(CNC(=O)Cc2ccc(-n3c(=O)[nH]c4ccccc4c3=O)cc2)c1	4.11µM*	?	0.8	?	18.2	?
CCCCNC(=O)c1ccc(-c2nc(CN3CCc4ccccc43)c(C)o2)cc1	?	nt	nt	nt	nt	5.17µM*
CCCc1cc(C(=O)N(C)CC(=O)Nc2ccc(OCC)c(OCC)c2)sc1C	?	-9.9%	6.0	0.461µM*	2.3	?
COc1ccc(CC(=O)Nc2cccc(-c3nnc(-c4ccc(C)cc4)o3)c2)cc1OC	i	-2.4%	11.2	?	5.2	4.11µM*
CCOc1ccc(NC(=S)Nc2cc(-c3ccccc3)[nH]n2)cc1	i	4.3%	-1.4	-5.1%	-0.2	14.6µM*
Cc1ccccc1Cn1ccc(NC(=O)c2nn(C)cc2[N+](=O)[O-])n1	i	10.3µM*	19.2	6.51µM*	13.5	?
O=C(CCc1ccccc1)Nc1cccc([S+](=O)([O-])Nc2ccccc2F)c1	i	nt	nt	nt	nt	i
COC(=O)C1=C(C)N(Cc2ccccc2)C(=NCCc2cccnc2)N[C@H]1c1ccc(Br)cc1	?	?	-89.2*	28.7%	-48.1	i
O=C(CSCc1ccc(Br)cc1)Nc1ccc(S(=O)(=O)N2CCOCC2)cc1	i	-2.8%	-2.7	-4.2%	9.2	20.6µM*
Cc1ccc(OCC(=O)Nc2ccccc2C(=O)OCc2cc(=O)n3ccsc3n2)cc1C	i	nt	nt	nt	nt	i
CCN(c1ccccc1)S(=O)(=O)c1cc(C(=O)Nc2cccc(Cl)c2)ccc1F	?	?	-8.1	?	16.0	20.6µM*
